From the supplement of paper PMC8975748 come the findings set out here.

Structures can show the parent of a compound that is named as a salt.

The subject of one test is Saccharomyces cerevisiae BY4741 SeMeCo community. Briefly: z-score of subpopulation abundance vs DMSO median, subpopulation auxotrophic for HLM; higher = larger share of this subpopulation than in DMSO controls. The following applies: 10 µM; 24 h; SM minimal medium; subpopulation (auxotrophy): HLM. The method in brief: (§1)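 Scoring was based on each subpopulation's abundance, expressed as a z-score against the vehicle-well median. A Saccharomyces cerevisiae BY4741 community with four plasmids, each restoring one auxotrophy and encoding a distinct fluorescent protein, was pre-grown overnight to OD600 1.0, diluted to 0.3, and added at 70 µl to 384-well plates acoustically predosed with library drugs (10 µM final). It then grew 24 h in minimal SM medium before paraformaldehyde fixation and automated confocal microscopy, with single-auxotroph fluorescent strains setting thresholds and autofluorescence correction.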
On to `C[C@]12CCC3=C4CCC(=O)C=C4CC[C@H]3[C@@H]1CC[C@@]2(O)CC#N` [Dienogest], for which the “z-score of subpopulation abundance” value was -0.38.

For `NCC[C@H](O)C(=O)N[C@@H]1C[C@H](N)[C@@H](O[C@H]2O[C@H](CN)[C@@H](O)[C@H](O)[C@H]2O)[C@H](O)[C@H]1O[C@H]1O[C@H](CO)[C@@H](O)[C@H](N)[C@H]1O` [Amikacin disulfate], the “z-score of subpopulation abundance” value is -0.68.

Take `CN1C2CCCC1CC(NC(=O)c1nn(C)c3ccccc13)C2` (centres undefined) [Granisetron]: the “z-score of subpopulation abundance” value is -0.1.

As to `CCCCCNC(=N)N/N=C/c1c[nH]c2ccc(OC)cc12` [Tegaserod Maleate], the “z-score of subpopulation abundance” value was determined as 1.63.

Turning to `COc1ccc2cc3[n+](cc2c1OC)CCc1cc2c(cc1-3)OCO2` [Berberine Sulfate], the “z-score of subpopulation abundance” value came to 0.13.

Take `CS(=O)(=O)Nc1ccc([N+](=O)[O-])cc1Oc1ccccc1` [Nimesulide]: the “z-score of subpopulation abundance” value was -0.08.

Regarding `COc1cc(O)c(C(=O)Nc2nc(C(=O)NCCN(C(C)C)C(C)C)cs2)cc1OC` [Acotiamide hydrochloride], the “z-score of subpopulation abundance” value turned out to be 0.13.

With `C[C@H]1c2cccc(O)c2C(O)=C2C(=O)[C@]3(O)C(O)=C(C(N)=O)C(=O)[C@@H](N(C)C)[C@@H]3[C@@H](O)[C@@H]21` [Doxycycline monohydrate], the “z-score of subpopulation abundance” value was 0.18.

Take `COC(=O)C1=C(C)NC(C)=C(C(=O)OC(C)(C)CN(C)CCC(c2ccccc2)c2ccccc2)C1c1cccc([N+](=O)[O-])c1` (centres undefined) [Lercanidipine hydrochloride]: the “z-score of subpopulation abundance” value came out at 0.74.

Turning to `CC(c1cc2ccccc2s1)N(O)C(N)=O` (centres undefined) [Zileuton], the “z-score of subpopulation abundance” value came out at 0.43.

For `O=c1ccn(C2CC(O)C(CO)O2)c(=O)[nH]1` (centres undefined) [2-deoxyuridine], the “z-score of subpopulation abundance” value is 0.54.

With `Nc1nc2[nH]cc(CCc3ccc(C(=O)N[C@@H](CCC(=O)O)C(=O)O)cc3)c2c(=O)[nH]1` [Pemetrexed Disodium Hydrate], the “z-score of subpopulation abundance” value worked out at 1.25.

The test system is the same in the next test. Briefly: z-score of subpopulation abundance vs DMSO median, subpopulation auxotrophic for HUM; higher = larger share of this subpopulation than in DMSO controls. The settings on record: 10 µM; 24 h; SM minimal medium; subpopulation (auxotrophy): HUM. The method in brief:
as §1
Consider `C[C@]12CCC3=C4CCC(=O)C=C4CC[C@H]3[C@@H]1CC[C@@]2(O)CC#N` [Dienogest], for which the “z-score of subpopulation abundance” value is -0.51.

Turning to `C[N+]1(C)CCC(OC(=O)C(O)(c2ccccc2)C2CCCC2)C1` (centres undefined) [Glycopyrrolate], the “z-score of subpopulation abundance” value came to 0.23.

On to `NCC[C@H](O)C(=O)N[C@@H]1C[C@H](N)[C@@H](O[C@H]2O[C@H](CN)[C@@H](O)[C@H](O)[C@H]2O)[C@H](O)[C@H]1O[C@H]1O[C@H](CO)[C@@H](O)[C@H](N)[C@H]1O` [Amikacin disulfate], for which the “z-score of subpopulation abundance” value is -0.51.

For the molecule `CCCCCNC(=N)N/N=C/c1c[nH]c2ccc(OC)cc12` [Tegaserod Maleate], the “z-score of subpopulation abundance” value turned out to be 0.89.

As to `COc1ccc2cc3[n+](cc2c1OC)CCc1cc2c(cc1-3)OCO2` [Berberine Sulfate], the “z-score of subpopulation abundance” value was determined as 0.71.

Take `CS(=O)(=O)Nc1ccc([N+](=O)[O-])cc1Oc1ccccc1` [Nimesulide]: the “z-score of subpopulation abundance” value amounted to 0.28.

In the case of `COc1cc(O)c(C(=O)Nc2nc(C(=O)NCCN(C(C)C)C(C)C)cs2)cc1OC` [Acotiamide hydrochloride], the “z-score of subpopulation abundance” value stood at 0.54.

Consider `C[C@H]1c2cccc(O)c2C(O)=C2C(=O)[C@]3(O)C(O)=C(C(N)=O)C(=O)[C@@H](N(C)C)[C@@H]3[C@@H](O)[C@@H]21` [Doxycycline monohydrate], for which the “z-score of subpopulation abundance” value is -0.92.

On to `CC(c1cc2ccccc2s1)N(O)C(N)=O` (centres undefined) [Zileuton], for which the “z-score of subpopulation abundance” value was -0.33.

On to `O=c1ccn(C2CC(O)C(CO)O2)c(=O)[nH]1` (centres undefined) [2-deoxyuridine], for which the “z-score of subpopulation abundance” value is -0.27.

With `Nc1nc2[nH]cc(CCc3ccc(C(=O)N[C@@H](CCC(=O)O)C(=O)O)cc3)c2c(=O)[nH]1` [Pemetrexed Disodium Hydrate], the “z-score of subpopulation abundance” value is -4.9.

The test system is the same in a further test. Briefly: z-score of subpopulation abundance vs DMSO median, subpopulation auxotrophic for LUM; higher = larger share of this subpopulation than in DMSO controls. The following applies: 10 µM; 24 h; SM minimal medium; subpopulation (auxotrophy): LUM. The method in brief: as §1
Regarding `C[C@]12CCC3=C4CCC(=O)C=C4CC[C@H]3[C@@H]1CC[C@@]2(O)CC#N` [Dienogest], the “z-score of subpopulation abundance” value was 0.

Consider `C[N+]1(C)CCC(OC(=O)C(O)(c2ccccc2)C2CCCC2)C1` (centres undefined) [Glycopyrrolate], for which the “z-score of subpopulation abundance” value came out at 0.56.

`NCC[C@H](O)C(=O)N[C@@H]1C[C@H](N)[C@@H](O[C@H]2O[C@H](CN)[C@@H](O)[C@H](O)[C@H]2O)[C@H](O)[C@H]1O[C@H]1O[C@H](CO)[C@@H](O)[C@H](N)[C@H]1O` [Amikacin disulfate]: the “z-score of subpopulation abundance” value is -0.03.

Take `CN1C2CCCC1CC(NC(=O)c1nn(C)c3ccccc13)C2` (centres undefined) [Granisetron]: the “z-score of subpopulation abundance” value was -0.48.

Regarding `COc1ccc2cc3[n+](cc2c1OC)CCc1cc2c(cc1-3)OCO2` [Berberine Sulfate], the “z-score of subpopulation abundance” value was -0.27.

For `CS(=O)(=O)Nc1ccc([N+](=O)[O-])cc1Oc1ccccc1` [Nimesulide], the “z-score of subpopulation abundance” value is 0.62.

In the case of `COc1cc(O)c(C(=O)Nc2nc(C(=O)NCCN(C(C)C)C(C)C)cs2)cc1OC` [Acotiamide hydrochloride], the “z-score of subpopulation abundance” value is -0.38.

In the case of `COC(=O)C1=C(C)NC(C)=C(C(=O)OC(C)(C)CN(C)CCC(c2ccccc2)c2ccccc2)C1c1cccc([N+](=O)[O-])c1` (centres undefined) [Lercanidipine hydrochloride], the “z-score of subpopulation abundance” value stood at 0.24.

As to `CC(c1cc2ccccc2s1)N(O)C(N)=O` (centres undefined) [Zileuton], the “z-score of subpopulation abundance” value stood at 0.12.

Regarding `O=c1ccn(C2CC(O)C(CO)O2)c(=O)[nH]1` (centres undefined) [2-deoxyuridine], the “z-score of subpopulation abundance” value was found to be 0.23.

Turning to `Nc1nc2[nH]cc(CCc3ccc(C(=O)N[C@@H](CCC(=O)O)C(=O)O)cc3)c2c(=O)[nH]1` [Pemetrexed Disodium Hydrate], the “z-score of subpopulation abundance” value is -3.47.
